Assay outcomes as filed in PubChem BioAssay.
Shown are actives, neighbours in structure and some others; about 19% of the full set was active somewhere.
ASM inhibitor: blocks human secretory acid sphingomyelinase. 340,000 compounds, 0.006% hits. Potency, µM (top dose mostly 57.5 µM), most hits filed as inhibitors. placental ASM, HMU-PC fluorogenic substrate, 60 min. AID 504937
Target sequence (P17405 47-631 limits assumed): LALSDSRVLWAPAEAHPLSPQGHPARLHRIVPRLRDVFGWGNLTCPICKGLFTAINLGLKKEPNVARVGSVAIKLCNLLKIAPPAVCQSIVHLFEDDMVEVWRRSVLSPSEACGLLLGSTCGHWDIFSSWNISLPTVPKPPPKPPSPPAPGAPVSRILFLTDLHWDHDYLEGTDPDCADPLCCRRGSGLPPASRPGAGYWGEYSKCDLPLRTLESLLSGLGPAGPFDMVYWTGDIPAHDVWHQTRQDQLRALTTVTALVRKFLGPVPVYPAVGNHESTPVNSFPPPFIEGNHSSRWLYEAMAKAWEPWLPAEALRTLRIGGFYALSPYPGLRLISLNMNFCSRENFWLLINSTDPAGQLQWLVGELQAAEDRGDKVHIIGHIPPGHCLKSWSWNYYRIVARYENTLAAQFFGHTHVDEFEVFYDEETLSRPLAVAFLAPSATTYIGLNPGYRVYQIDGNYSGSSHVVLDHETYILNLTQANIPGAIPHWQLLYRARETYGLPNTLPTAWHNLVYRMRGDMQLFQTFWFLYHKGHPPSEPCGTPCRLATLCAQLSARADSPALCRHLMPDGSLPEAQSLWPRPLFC
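qHTS format. ASM enzyme prepared from human placenta hydrolyses the fluorogenic substrate HMU-PC0 (9 uM final) over 60 min at 37 °C after a 10 min compound preincubation.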
IL1B secr inh: blocks inflammasome-driven IL-1 beta release. THP-1 LPS/ATP IL-1B secretion, AlphaLISA, 16 h; stronger effect = lower value. activity change, % at 57.5 µM. 360,000 compounds, 4.7% hits. AID 743279; in the data active = activity change below about -50%; inconclusive = mostly about -30% to -49%
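Secreted IL-1B measured by AlphaLISA bead assay after 16 h compound exposure of THP-1 cells; compounds (final up to 57.5 uM) added 1 h before LPS (250 ng/mL) and ATP (1.25 mM) stimulation; lower signal means less secretion.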
DT40 TDP1 no CPT: qHTS for Inhibitors of human tyrosyl-DNA phosphodiesterase 1 (TDP1): qHTS in cells in absence of CPT; DT40 Tdp1-/- hTDP1 cells, no CPT, ATP luminescence, 48 h; Potency, µM (top dose mostly 46.2 µM), usual class: inhibitors; AID 686978, 2013; 420,000 compounds, 15% hits; also: nearly all actives have a fitted effect of over 55% in size
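Seeded 400 DT40-hTDP1 cells/well (vehicle DMSO, no 20 nM CPT); pinned compounds; ≥48 hr at 37 °C; CellTiter-Glo luminescence as viability measure.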
DT40 TDP1 CPT: DT40-hTDP1 cell growth loss with CPT | chicken DT40 Tdp1-/-;hTDP1 cells + 20 nM CPT, ATP luminescence, 48 h | Potency, µM (top dose mostly 46.2 µM), usual class: inhibitors | 420,000 compounds, 12% hits; also: nearly all actives have a fitted effect of over 55% in size
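Cell growth measured by CellTiter-Glo luminescence after a minimum 48 h, 37 C compound exposure with 20 nM CPT in Tdp1-knockout DT40 cells stably expressing hTDP1, seeded 400/well; qHTS titration format.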
HepG2 viability: kills HepG2 cells in TGF-b inhibitor counter-screen | HepG2 CAGA-GFP viability, ATP luminescence, 18 h | Potency, µM (highest dose often 46.1 µM), hits mostly cytotoxic | 410,000 compounds, 0.76% hits
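CellTiter-Glo luminescence gave cytotoxicity after 18 hours at 37 degrees C. The cells were HepG2 CAGA-GFP in 1% FBS DMEM, stimulated with 500 pg/mL TGF-beta after compound addition. %Activity was normalised to no-cell wells (complete cell-killing) and DMSO (no toxicity), and curves were fitted and classified.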
TGFb inhibitor: blocks TGF-b signaling. HepG2 CAGA-GFP TGF-b/SMAD3 reporter, GFP fluorescence, 18 h; TGF-beta stimulated, 500 pg/mL final. 410,000 compounds, 1.2% hits. AID 588855. Potency, µM (top dose mostly 46.1 µM), most hits filed as inhibitors; also: nearly all actives have a fitted effect of over 65% in size
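TGF-beta reporter screen: HEPG2 CAGA-GFP, 1% FBS, 500 pg/mL TGF-beta final, 18 h; per-cell GFP summed per well; curves fitted and categorized by class.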
Hits are given with their value; . = inactive; ? = inconclusive; / = not tested or not shown; ! = a repeat was not active. Unless noted, calls follow the shape of the dose curve; as a rule, active = well fitted curve in the direction sought with a large enough effect; inconclusive = small, poorly fitted or top-dose-only effect, or another doubt; inactive = no such curve, though single readings can be large; an effect the other way counts as inactive or inconclusive.

SMILES | ASM inhibitor | IL1B secr inh | DT40 TDP1 no CPT | DT40 TDP1 CPT | HepG2 viability | TGFb inhibitor
COc1cc(/C=C/CNC[C@H]2O[C@@H](n3ccc(N)nc3=O)[C@H](O)[C@@H]2O)ccc1O | / | . | . | . | . | .
CCSc1nnc(-c2ccncc2)o1 | . | . | . | . | . | .
CC(=O)Nc1cccc(-c2ccnc3c2CC(C(=O)NCCC(F)(F)F)O3)c1 (stereo not given) | / | . | 23.1µM | ? | . | .
CN(Cc1ccccc1)c1oc(-c2ccco2)nc1C#N | . | -71 | . | . | . | .
COCCn1c(=N)c(C(=O)NC(C)c2ccccc2)cc2c(=O)n3cc(C)ccc3nc21 (stereo not given) | / | / | . | . | . | .
CCCCNC(=O)C[C@@H]1C[C@@]2(C(=O)OCC)CCCC=C2N(CCC2=CCCCC2)C1=O | / | . | 8.2µM | 8.2µM | / | /
CCCCN1C(=O)CN(C2CCCCCC2)C(=O)C1c1ccc(OCCC)c(OC)c1 (stereo not given) | / | / | ? | 12µM | . | .
CCCn1c(=O)c2ccccc2n2c(Sc3nnnn3-c3ccccc3)nnc12 | . | . | 23.1µM | ? | . | .
Cc1cc(C)cc(N(CCC#N)C(=O)COC(=O)CNC(=O)c2sc3ccccc3c2Cl)c1 | . | . | . | . | . | .
COc1ccc(/C=C(\NC(=O)c2cccs2)C(=O)Nc2cccc3ccccc23)cc1OC | . | . | 18.4µM | ? | . | .
Cc1c(C(=O)N2CCN(c3ccc([N+](=O)[O-])cc3)CC2)oc2ccccc12 | . | . | 16.4µM | ? | . | .
CCOC(=O)Nc1ccc2nc(-c3cscn3)[nH]c2c1 | / | . | 5.8µM | 6.5µM | . | .
CC(=O)c1cccc(NC(=O)CCN2C(=O)C3CC=CCC3C2=O)c1 (stereo not given) | . | . | . | . | . | .
Cc1cccc2sc(N(CCCN(C)C)C(=O)c3ccc(Cl)s3)nc12 | . | -62 | ? | 23µM! | . | ?
N#Cc1ccc(-c2nc3c4ccccc4ccn3c2Cc2cccc(Cl)c2)cc1 | / | . | 18µM | 16µM | . | ?
CC(=O)c1ccc(N2CCN(C(=O)Nc3cccc(F)c3)CC2)cc1 | . | . | ? | 21µM | . | .
CC(=O)n1cc([C@H]2C=C(C(=O)N3CCN(Cc4ccc5c(c4)OCO5)CC3)O[C@@H](OCCCCO)C2)c2ccccc21 | . | . | ? | 16µM | . | .
O=C(CCCN1C(=O)/C(=C/c2ccccc2Cl)SC1=S)NCCCN1CCOCC1 | . | -104.4 | ? | 20.6µM | . | ?
O=C1COc2ccc(C(=O)COC(=O)CCc3ccc(S(=O)(=O)N4CCOCC4)cc3)cc2N1 | . | . | . | . | . | .
Cc1ccnc(NC(=O)C2CCCN(c3ncnc4c3nc3n4CCCCC3)C2)c1 (stereo not given) | . | . | ? | . | . | .
O=C1NC(Cc2ccccc2)c2nc3cc(F)c(F)cc3c(=O)n2-c2cc3ccccc3cc21 (stereo not given) | / | . | 18.4µM | 23.1µM | . | .
COc1ccc(-c2csc(NC(=O)COc3ccc(N(C)S(=O)(=O)c4ccc(C)cc4)cc3)n2)cc1 | . | . | 6.5µM | 5.2µM | . | .
CCn1cc(C(=O)O)c(=O)c2cc(F)c(N3CCN(C(=S)NC(=O)c4cccc(C)c4)CC3)cc21 | . | . | . | . | . | .
COc1cccc2c(SCC(=O)N/N=C/c3ccc(O)cc3O)cc(C)nc12 | . | -87.7 | 10.3µM | ? | . | .
CCn1cc(/C=C/C(=O)Nc2ccn(Cc3c(F)c(F)cc(F)c3F)n2)cn1 | . | . | 12µM | ? | . | .
SMILES | ASM inhibitor | IL1B secr inh | DT40 TDP1 no CPT | DT40 TDP1 CPT | HepG2 viability | TGFb inhibitor
Cc1ccc(CCNC(=O)CCS(=O)(=O)c2cc3c(cc2C)NC(=O)CO3)cc1 | . | . | . | . | . | .
CCOC(=O)Cc1nnc2c(Nc3ccc(C)cc3)nc3nonc3n12 | . | . | . | . | . | .
CCc1ccccc1NC(=S)N1CCN(c2ccccc2F)CC1 | . | . | ? | . | . | ?
COc1ccc(C(=O)NNC(=O)C23CC4CC(CC(C4)C2)C3)c(OC)c1 | . | . | ? | . | . | ?
Cc1ccc(C(=O)Nc2ccc3oc(-c4ccccc4C)nc3c2)cc1 | / | / | ? | ? | . | .
Cc1cccc(C(=O)NCC(=O)N2CCOCC2)c1 | . | . | . | . | . | .
O=C(/C(=C/c1ccccc1)n1cncn1)c1ccc(Cl)cc1Cl | . | -100.4 | ? | . | . | ?
COc1ccccc1NS(=O)(=O)c1cccc(N=C2N=C(N)c3ccccc32)c1 | . | -66 | 23µM | . | . | ?
COc1cccc(C(=O)N2CCCC(c3nc(SCCN4CCOCC4)ncc3C)C2)c1 (stereo not given) | / | / | 16.4µM | ? | / | /
CCn1nc2cc(C(=O)NCC34CC5CC(CC(C5)C3)C4)ccc2c1OC | . | . | ? | ? | . | .
